Screens from PubChem.
DRD3 antagonist = D3 dopamine receptor (human) antagonism; AID 652054; D3R cells, DiscoveRx beta-arrestin luminescence, antagonist mode; stronger effect = lower value; max response, negative = inhibition, %; P35462; 2.5% of 360,000 active; in the data active = max response below about -50%; inconclusive = no clear call, values can overlap the other calls; note: % is set by controls: 0 for no effect and ±100 for the full control effect
Target sequence (P35462 whole entry, looked up): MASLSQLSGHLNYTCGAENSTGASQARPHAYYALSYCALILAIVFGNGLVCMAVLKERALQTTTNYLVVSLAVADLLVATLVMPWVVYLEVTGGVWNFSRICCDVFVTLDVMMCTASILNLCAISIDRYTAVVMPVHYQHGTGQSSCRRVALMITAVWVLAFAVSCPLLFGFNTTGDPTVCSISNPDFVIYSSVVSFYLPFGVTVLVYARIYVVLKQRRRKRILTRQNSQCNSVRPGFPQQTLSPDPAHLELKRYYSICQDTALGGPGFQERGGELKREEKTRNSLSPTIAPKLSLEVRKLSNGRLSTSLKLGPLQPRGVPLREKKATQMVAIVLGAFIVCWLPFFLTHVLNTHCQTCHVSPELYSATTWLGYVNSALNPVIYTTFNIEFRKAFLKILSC
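Cells expressing the human receptor were seeded at 1500 cells/well, incubated overnight at 37 degrees C in 5% CO2, then exposed to library compounds with dopamine controls for 90 minutes at 37 degrees C before luminescent detection.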
TRPML1 agonist = human mucolipin-1 channel agonism. 0.12% of 410,000 active. Q9GZU1. activation, % (test concentration not listed). TRPML1-expressing cells, Ca2+ dye fluorescence, FDSS; in the data active = activation above about 50%; inconclusive = mostly about 30% to 49%; note: 0% is about no effect
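Calcium fluorescence on an FDSS kinetic reader gave the read-out. Tet-induced TRPML1-DL cells were plated overnight, dye-loaded (Ca8 with quencher, 45-90 min, room temperature, dark), then read 110 s after compound addition, and again 110 s after 4uM final 54-4 (EC80).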
TRPML1 blocker = blocks the human TRPML1 channel | 0.02% of 390,000 active | TRPML1-inducible cells, Ca2+ dye fluorescence, FDSS; stronger effect = lower value; inhibition of EC80 agonist-evoked calcium signal | activity change, negative = inhibition, % (test concentration not listed) | Q9GZU1 | AID 624415; in the data active = activity change below about -50%; inconclusive = between about -30% and that limit;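 note: stimulus is agonist 54-4 at its EC80 concentration; % is set by controls: 0 for no effect and ±100 for the full control effect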
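Tet-induced TRPML1-DL cells loaded with Ca8 no-wash calcium dye were read kinetically on FDSS. Compound addition was followed by EC80 agonist 54-4 (4 uM final); inhibition was read over 110 s.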
D3 ag = agonists of human D3 dopamine receptor | P35462 | AID 652048 | 0.58% of 410,000 active | max activation, % | D3R DiscoveRx beta-arrestin cells, luminescence, 90 min; in the data active = max activation above about 30%; note: 0% is about no effect
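Agonist mode: compounds and dopamine controls were applied to plated cells for 90 min at 37 degrees C after an overnight attachment at 1500 cells/well. Luminescent read-out followed 30 - 60 minutes at room temperature with DiscoveRx detection reagent.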
An asterisk follows results filed as active. This is a sample that favours compounds with a hit; in the whole collection about 2.9% have one here.

How did Cc1ccccc1CN1[C@H](C)[C@H](c2ccccc2)OCCS1(=O)=O do in these assays?
TRPML1 agonist: -0.9

What do the screens show for `Clc1ccc(OCCCN2CCCCC2)c(Br)c1`?
DRD3 antagonist: -68.3*; TRPML1 agonist: -0.5; TRPML1 blocker: 0.1; D3 ag: -10.1

What do the screens show for `O=C(NC1CC(=O)N(c2ccccc2)C1)c1ccc(S(=O)(=O)N2CCCC2)cc1` (stereo not given)?
TRPML1 agonist: 1.8; TRPML1 blocker: inconclusive; D3 ag: -7.2

What do the screens show for `Cn1c(=O)c2ccccc2n(CC(=O)NC2CCCCC2)c1=O`?
DRD3 antagonist: -4.5; TRPML1 agonist: 0.9; TRPML1 blocker: 28.2; D3 ag: -8.0

Results for NC[C@H]1O[C@H](O[C@H]2[C@H](O)[C@@H](O[C@H]3O[C@H](CO)[C@@H](O)[C@H](N)[C@H]3O)[C@H](N)C[C@@H]2N)[C@H](N)[C@@H](O)[C@@H]1O ?
D3 ag: 4.9

Results for COc1ccc(/C=C2/SC(=S)N(c3ccc(S(=O)(=O)Nc4nccs4)cc3)C2=O)cc1 ?
DRD3 antagonist: -54.4*; TRPML1 agonist: 0.4; TRPML1 blocker: 3.2; D3 ag: 16.0

What do the screens show for `CCSc1nc(-c2ccco2)ccc1C#N`?
DRD3 antagonist: -54.1*; TRPML1 agonist: -0.8; TRPML1 blocker: 1.0; D3 ag: 4.1

What do the screens show for `CCCOc1ccc(C(=O)Nc2ccc(Cl)c(-c3nc4ncccc4o3)c2)cc1`?
TRPML1 agonist: 0.3; TRPML1 blocker: 14.8; D3 ag: 8.4

How did CCc1ccc(C(=O)c2cn(Cc3ccccc3)c3cc(OC)c(OC)cc3c2=O)cc1 do in these assays?
TRPML1 agonist: 0.8; TRPML1 blocker: -1.3; D3 ag: -5.2

How did Cc1nc(N2CCN(c3ccccn3)CC2)c2c(C)c(C(=O)Nc3ccc(F)cc3F)sc2n1 do in these assays?
DRD3 antagonist: 4.7; TRPML1 agonist: 18.6; TRPML1 blocker: 30.8; D3 ag: 4.8

Results for O=S(=O)(N(Cc1ccccc1)[C@@H](CO)Cc1ccccc1)N(Cc1ccccc1)[C@@H](CO)Cc1ccccc1 ?
DRD3 antagonist: 75.4; TRPML1 agonist: 1.2; TRPML1 blocker: 35.2; D3 ag: 84.5*

What do the screens show for `CC(C)(C)n1ncc2c(=O)n(Cc3c(Cl)ccc(Cl)c3Cl)cnc21`?
TRPML1 agonist: 1.4; TRPML1 blocker: -1.7

Results for CC(C)CC1OC(C(C)C)Cc2[nH]c(=S)[nH]c(=O)c21 (stereo not given) ?
DRD3 antagonist: -50.7*; TRPML1 agonist: -1.0; D3 ag: -3.8

What do the screens show for `CCOC(=O)c1c(C)sc2c1N(C(=O)CCl)c1cc(Cl)ccc1S2`?
DRD3 antagonist: -59.9*; TRPML1 agonist: 0.8; TRPML1 blocker: 9.4; D3 ag: -1.1

What do the screens show for `Clc1ccc(OCCCn2ccnc2)c(Br)c1`?
DRD3 antagonist: 0.0; TRPML1 agonist: 1.9; TRPML1 blocker: 2.5; D3 ag: 8.7

Results for CCc1ccc(Nc2n[n+](-c3ccccc3)c(-c3cc(OC)c(OC)cc3Br)s2)cc1 ?
DRD3 antagonist: -50.9*; TRPML1 agonist: -0.6; TRPML1 blocker: 7.1; D3 ag: -9.1

Results for CCCN1CCc2nc(N3CCN(CC)CC3)ncc2C1 ?
TRPML1 agonist: 0.7; TRPML1 blocker: -22.7; D3 ag: 5.4

Results for CC(C)NCCCCOc1ccc(Br)cc1Cl ?
DRD3 antagonist: -70.8*; TRPML1 agonist: 0.5; TRPML1 blocker: 4.7; D3 ag: -1.9

Results for CCOc1ccccc1CNC(=O)C(CC)n1nc(C)c2c(C)n(-c3ccccc3)nc2c1=O (stereo not given) ?
TRPML1 agonist: -0.5; TRPML1 blocker: -13.3; D3 ag: -6.9

How did COc1cc(C(NC=O)C(=O)Nc2c(C)cccc2C)ccc1O (stereo not given) do in these assays?
DRD3 antagonist: -0.9; D3 ag: 1.7

Results for CCc1ccc2occ(CC(=O)Nc3ccc(OC)c(Cl)c3)c2c1 ?
TRPML1 agonist: 3.1; TRPML1 blocker: 12.2; D3 ag: 17.1

How did COc1ccccc1NC(=O)c1cc2ccc(O)cc2o/c1=N\O do in these assays?
DRD3 antagonist: -74.8*; TRPML1 agonist: -0.7; TRPML1 blocker: -8.0; D3 ag: -2.4

Results for O=[N+]([O-])c1ccc(/C=N/NC(=S)Nc2ccc(Cl)cc2Cl)s1 ?
DRD3 antagonist: -56.3*; TRPML1 agonist: 0.0; TRPML1 blocker: 7.9; D3 ag: -18.6

Results for OC(c1ccc(CN2CCCCC2)cc1)c1ncc(-c2ccccc2)[nH]1 (stereo not given) ?
DRD3 antagonist: -106.8*; TRPML1 agonist: -0.5; D3 ag: -14.6

Results for CC1(Oc2ccc(F)cc2)CCN(Cc2ccccc2OC(F)F)C1 (stereo not given) ?
DRD3 antagonist: -12.3; TRPML1 agonist: -0.3; D3 ag: -2.0

What do the screens show for `CC1CCN(C2CCN(S(=O)(=O)c3ccc(F)cc3)CC2)CC1`?
DRD3 antagonist: -17.1; TRPML1 agonist: -0.1; TRPML1 blocker: 15.8; D3 ag: -4.6

What do the screens show for `CCOC(=O)c1c(C2COc3ccccc3O2)csc1NC(=O)c1ccccc1` (stereo not given)?
DRD3 antagonist: -7.8; TRPML1 agonist: 0.1; TRPML1 blocker: 22.5; D3 ag: 33.2*

How did Oc1ccc(F)c2cccnc12 do in these assays?
DRD3 antagonist: -15.1; TRPML1 agonist: 2.7; TRPML1 blocker: -10.2; D3 ag: -7.9

What do the screens show for `O=S(=O)(c1ccc(F)cc1)N1CCN(CC(O)COCc2cccs2)CC1` (stereo not given)?
DRD3 antagonist: -28.3; TRPML1 agonist: 0.3; TRPML1 blocker: 13.5; D3 ag: 0.4

What do the screens show for `O=C(Cc1cccs1)N[C@@H]1C(=O)N2C(C(=O)[O-])=C(C[n+]3ccccc3)CS[C@H]12`?
D3 ag: 7.3

How did c1ccc(-c2nc3ccccc3[nH]2)cc1 do in these assays?
DRD3 antagonist: -93.6*; TRPML1 agonist: 0.0; TRPML1 blocker: 7.9; D3 ag: -26.3

What do the screens show for `CC1CCn2c(nc3cc(C(=O)NCc4ccccc4)ccc32)C1` (stereo not given)?
TRPML1 agonist: -1.0; TRPML1 blocker: -5.4; D3 ag: -9.8

How did COc1ccc(C)cc1Nc1n[n+](-c2ccccc2)c(-c2ccc(OC)c(OC)c2OC)s1 do in these assays?
DRD3 antagonist: inconclusive; TRPML1 agonist: 1.8; TRPML1 blocker: -16.1; D3 ag: -59.2

What do the screens show for `COc1ccc(C2=Nc3ccc(C)cc3C(c3ccccc3)N2CC(=O)NN)cc1` (stereo not given)?
DRD3 antagonist: -105.2*; TRPML1 agonist: -0.3; TRPML1 blocker: 20.7; D3 ag: -31.2

How did COc1ccc(NC(=O)c2nc(S(=O)(=O)Cc3cccc(C)c3)ncc2Cl)c(OC)c1 do in these assays?
DRD3 antagonist: -115.8*; TRPML1 agonist: -0.6; TRPML1 blocker: 8.2; D3 ag: -8.5

Results for CC1CN(C(=O)N2CCC(C(=O)NCCCc3ccccc3)CC2)c2cc(Cl)ccc2O1 (stereo not given) ?
TRPML1 agonist: 1.6; TRPML1 blocker: 7.5; D3 ag: 3.0

How did CN1C[C@H](C(=O)NC2(C)OC3(O)[C@@H]4CCCN4C(=O)[C@H](Cc4ccccc4)N3C2=O)CC2c3cccc4[nH]cc(c34)C[C@H]21 (stereo not given in full) do in these assays?
DRD3 antagonist: -56.8*; TRPML1 agonist: 0.9; TRPML1 blocker: -0.1; D3 ag: -56.9

Results for Cn1c(-c2ccc3ccccc3n2)nc2cnccc21 ?
DRD3 antagonist: -59.0*; TRPML1 agonist: 2.5; TRPML1 blocker: -3.4; D3 ag: 11.6

Results for O=[N+]([O-])c1cnc(Sc2ccncn2)s1 ?
DRD3 antagonist: -124.7*; TRPML1 agonist: 0.2; TRPML1 blocker: -16.2; D3 ag: -27.4
